The results in this text go back to PubChem BioAssay (NCATS).

Test [1] concerns the target Rap guanine nucleotide exchange factor 3 (Homo sapiens) (UniProt O95398). As to the kind of experiment: Confirmatory qHTS for antagonist of cAMP-regulated guanine nucleotide exchange factor 3 (EPAC1) (AID 1645880). Further: nearly all actives have a fitted effect of over 55% in size. Further: potency means the concentration at half of the fitted maximal effect.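 On activity, negative = inhibition: plate controls were DMSO only for no effect and full effect of the ATA control for full effect.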 The settings on record: EPAC1 Rap1B-BODIPY-GDP exchange, fluorescence; activity, negative = inhibition: at 115 µM (top of the series). The method, boiled down:
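Nucleotide exchange uses 100 nM EPAC1, 250 nM RAP1B-BODIPY-GDP and 50 uM GDP, with compounds in a concentration-titration series. After 5 min at room temperature, fluorescence (480 nm ex/540 nm em) is read every 5 min for 30 min. Data are normalized to control ATA and DMSO.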

For test [2] the target is unchanged. As to the kind of experiment: Confirmatory qHTS for agonist of cAMP-regulated guanine nucleotide exchange factor 3 (EPAC1) (AID 1645881).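 Further: EPAC1 catalysed release of BODIPY-GDP from Rap1B seen as fluorescence loss; 100% = effect of cAMP agonist control; nearly all actives have a fitted effect of over 75% in size.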
For test [3], the target named is Rap guanine nucleotide exchange factor 4 (Homo sapiens) (UniProt Q8WZA2). Description: Confirmatory qHTS for agonist of cAMP-regulated guanine nucleotide exchange factor 4 (EPAC2) (AID 1645884).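 Further: nucleotide exchange releases bodipy-GDP from Rap1 and this lowers its fluorescence; on the % scale 0 is the no-effect control and ±100 the full control effect; nearly all actives have a fitted effect of over 65% in size.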
Sequence of Rap guanine nucleotide exchange factor 4 (Homo sapiens) (Q8WZA2 whole entry, looked up): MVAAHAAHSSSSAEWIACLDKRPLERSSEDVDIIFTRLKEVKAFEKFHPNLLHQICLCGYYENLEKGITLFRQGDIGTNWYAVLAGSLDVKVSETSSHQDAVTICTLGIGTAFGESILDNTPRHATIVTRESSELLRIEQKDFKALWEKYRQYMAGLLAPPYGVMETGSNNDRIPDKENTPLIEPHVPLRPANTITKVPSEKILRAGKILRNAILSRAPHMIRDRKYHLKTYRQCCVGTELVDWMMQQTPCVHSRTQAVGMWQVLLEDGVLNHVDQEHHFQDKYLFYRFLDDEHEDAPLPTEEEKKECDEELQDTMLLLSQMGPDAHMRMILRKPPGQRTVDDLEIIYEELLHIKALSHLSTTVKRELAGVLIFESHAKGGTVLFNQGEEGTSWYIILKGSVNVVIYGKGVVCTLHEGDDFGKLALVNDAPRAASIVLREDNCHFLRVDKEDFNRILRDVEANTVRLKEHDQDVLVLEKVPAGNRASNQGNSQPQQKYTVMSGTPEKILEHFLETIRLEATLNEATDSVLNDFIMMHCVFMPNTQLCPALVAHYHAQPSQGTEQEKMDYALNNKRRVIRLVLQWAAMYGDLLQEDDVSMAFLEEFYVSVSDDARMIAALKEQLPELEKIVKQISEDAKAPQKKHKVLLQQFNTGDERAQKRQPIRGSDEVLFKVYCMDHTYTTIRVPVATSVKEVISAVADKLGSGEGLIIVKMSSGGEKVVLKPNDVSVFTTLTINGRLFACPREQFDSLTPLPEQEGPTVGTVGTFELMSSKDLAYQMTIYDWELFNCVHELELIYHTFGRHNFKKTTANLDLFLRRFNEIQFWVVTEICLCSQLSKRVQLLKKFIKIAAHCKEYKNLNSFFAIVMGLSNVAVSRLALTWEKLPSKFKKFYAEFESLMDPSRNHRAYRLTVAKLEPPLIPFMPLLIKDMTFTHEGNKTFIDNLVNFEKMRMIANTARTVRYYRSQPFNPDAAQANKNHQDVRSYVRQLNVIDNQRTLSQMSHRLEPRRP
Test [4] shares this target. As to the kind of experiment: Confirmatory qHTS for antagonist of cAMP-regulated guanine nucleotide exchange factor 4 (EPAC2) (AID 1645885). Further: nearly all actives have a fitted effect of over 25% in size. On activity change, negative = inhibition: on the % scale 0 is the no-effect control and ±100 the full control effect.
Test [5] concerns the target Rap guanine nucleotide exchange factor 3 (Homo sapiens) (UniProt O95398). Description: Counterscreen qHTS for antagonist of cAMP-regulated guanine nucleotide exchange factor 3 (EPAC1) (AID 1645888).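 Further: fluorescence loss as bound BODIPY-GDP is released from Rap1B; % of control where 0% means no effect.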 The method, boiled down: (§1)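 Rap1B-BODIPY-GDP 250 nM + GDP 50 uM; cpds 7-pt, final 9.74 nM–152 uM (activator mode) or from 7.32 nM upwards (inhibitor mode); RT; FI 480/540 nm at 5 and 30 min, then ± cAMP, reread.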

The target is the same in test [6]. As to the kind of experiment: Counterscreen qHTS for agonist of cAMP-regulated guanine nucleotide exchange factor 3 (EPAC1) (AID 1645889). Further: % of control where 0% means no effect; nearly all actives have a fitted effect of over 40% in size. The method, boiled down:
as §1

Inconclusive results are not listed. A number with no mark means an inactive call. The source made the active and inactive calls. The call rests on the fitted dose curve; in most records, active means well fitted curve in the direction sought with a large enough effect; inconclusive means small, poorly fitted or top-dose-only effect, or another doubt; inactive means no such curve, though single readings can be large; an effect the other way counts as inactive or inconclusive.

Sequence of Rap guanine nucleotide exchange factor 3 (Homo sapiens) (O95398 whole entry, looked up): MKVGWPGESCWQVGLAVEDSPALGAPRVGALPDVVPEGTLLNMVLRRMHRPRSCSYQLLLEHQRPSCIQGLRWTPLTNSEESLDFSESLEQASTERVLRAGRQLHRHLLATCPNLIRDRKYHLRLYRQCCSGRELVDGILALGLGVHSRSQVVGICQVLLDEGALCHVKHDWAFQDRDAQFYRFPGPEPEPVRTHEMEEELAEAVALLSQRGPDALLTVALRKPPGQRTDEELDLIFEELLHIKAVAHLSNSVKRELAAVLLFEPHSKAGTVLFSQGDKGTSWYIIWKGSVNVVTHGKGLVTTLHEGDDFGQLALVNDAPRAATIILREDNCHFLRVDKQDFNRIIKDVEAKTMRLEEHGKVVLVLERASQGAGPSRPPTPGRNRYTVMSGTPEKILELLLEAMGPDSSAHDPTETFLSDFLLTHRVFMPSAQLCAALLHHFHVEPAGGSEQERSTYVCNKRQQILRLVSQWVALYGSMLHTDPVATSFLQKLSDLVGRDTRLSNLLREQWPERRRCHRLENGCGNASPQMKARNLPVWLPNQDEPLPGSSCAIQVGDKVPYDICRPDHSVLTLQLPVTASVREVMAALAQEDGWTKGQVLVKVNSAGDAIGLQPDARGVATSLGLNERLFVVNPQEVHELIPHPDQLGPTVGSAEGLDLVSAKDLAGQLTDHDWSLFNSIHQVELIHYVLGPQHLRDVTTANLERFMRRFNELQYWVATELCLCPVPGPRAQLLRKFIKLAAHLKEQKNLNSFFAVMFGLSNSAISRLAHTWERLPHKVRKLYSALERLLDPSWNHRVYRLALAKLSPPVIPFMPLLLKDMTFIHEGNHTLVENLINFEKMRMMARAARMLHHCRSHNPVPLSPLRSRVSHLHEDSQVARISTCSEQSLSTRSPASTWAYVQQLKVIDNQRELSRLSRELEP

`COC(=O)[C@@H](NC(=O)Nc1ccc2c(c1)OCCO2)C(C)C`: the Potency result in test [1], in test [2], in test [3], in test [4], in test [5] and in test [6] was “inactive” in each case.
As for `CC(=O)Nc1cc(C(=O)NCc2ccco2)ccc1Sc1ccc(C)cc1`, the Potency entry in test [1], in test [2] and in test [4] was “inactive” each time. Moreover, the activation in test [3] was 3.77% [at 17.1 µM, percent relative to cAMP agonist control]; in test [6] it was 6.12% [at 30.8 µM]. Also, in test [5], the activity change, negative = inhibition is -18.4% [at 30.8 µM].
Turning to `COc1cc(NC(=O)CCc2c(C)nc3c4c(C)cc(C)nc4nn3c2C)cc(OC)c1`, the Potency entry in test [1], in test [2], in test [3], in test [4], in test [5] and in test [6] was “inactive” throughout.
With `O=c1[nH][nH]c(-c2ccccc2O)c1C(C[N+](=O)[O-])c1ccc(Cl)cc1Cl` (centres undefined), the Potency entry in test [1], in test [2], in test [3], in test [4], in test [5] and in test [6] was “inactive” in each case.
As to `O=C(O)CSc1cc(C(=O)c2ccccc2O)cn2c(=O)c3c(-c4ccccc4)csc3nc12`, the Potency result in test [1], in test [2] and in test [4] was “inactive” throughout. Besides, the activation in test [3] is -8.3% [at 17.1 µM, percent relative to cAMP agonist control]; in test [6], 17.9% [at 30.8 µM]. In test [5], the activity change, negative = inhibition was -7.65% [at 30.8 µM].
`O=C1CCc2cc(NS(=O)(=O)c3ccc([N+](=O)[O-])cc3)cc3c2N1CC3`: the Potency result in test [1], in test [2], in test [3], in test [4], in test [5] and in test [6] was “inactive” each time.
Take `COc1ccc(-c2cc(C(F)(F)F)nc(SCC(=O)N3CCCCC3C)n2)cc1OC` (centres undefined): the Potency entry in test [1], in test [2], in test [3], in test [5] and in test [6] was “inactive” throughout. In addition, the outcome in test [4] was “inactive [at 12.7 µM]”.
`Cc1ccc(Nc2ccc(N3CCN(C(=O)c4ccc([N+](=O)[O-])cc4)CC3)nn2)cc1`: the Potency result in test [1], in test [2], in test [3], in test [4], in test [5] and in test [6] was “inactive” throughout.
In the case of `CCc1ccc(NC(=O)CSc2nc(-c3ccccc3)c(C#N)c(=O)[nH]2)cc1`, in test [1], the Potency is 75.7 µM (active). Moreover, the Potency result in test [2], in test [3], in test [5] and in test [6] was “inactive” in each case. Besides, the outcome in test [4] is “inactive [at 12.7 µM]”.
Regarding `Cc1cc2oc(=O)cc(CN3CCCC3)c2cc1Cl`, the Potency result in test [1], in test [2] and in test [4] was “inactive” in each case. Moreover, the activation was -3.71% [at 17.1 µM, percent relative to cAMP agonist control] in test [3] and 28.8% [at 30.8 µM] in test [6]. Besides, the activity change, negative = inhibition in test [5] is 3.14% [at 30.8 µM].
Consider `Cc1ccc(Cc2cnc(N3C(=N)SC(c4ccccc4)C3=O)s2)cc1` (centres undefined), for which the Potency result in test [1], in test [2] and in test [4] was “inactive” in each case. Besides, the activation was 9.77% [at 17.1 µM, percent relative to cAMP agonist control] in test [3] and 27.7% [at 30.8 µM] in test [6]. Besides, the activity change, negative = inhibition in test [5] was -12.3% [at 30.8 µM].
For the molecule `COc1ccc(CCNC2CC(=O)N(CCc3ccc(OC)c(OC)c3)C2=O)cc1` (centres undefined), the Potency result in test [1], in test [2] and in test [4] was “inactive” each time. Moreover, the activation in test [3] is 4.7% [at 17.1 µM, percent relative to cAMP agonist control]; in test [6], 8.52% [at 30.8 µM]. In test [5], the activity change, negative = inhibition is -1.61% [at 30.8 µM].
In the case of `CCOC(=O)c1c(-c2ccc(OC)cc2)csc1/N=C/C1=C(O)CCCC1=O`, the Potency entry in test [1], in test [2] and in test [4] was “inactive” each time. The activation in test [3] was 4.43% [at 17.1 µM, percent relative to cAMP agonist control]; in test [6] it was 11.3% [at 30.8 µM]. Besides, the activity change, negative = inhibition in test [5] was -7.43% [at 30.8 µM].
For `COc1ccc(-n2c(SCC(=O)Nc3ccccc3OC)nc(O)cc2=O)cc1`, the Potency entry in test [1], in test [2] and in test [4] was “inactive” each time. Further, the activation in test [3] is 4.67% [at 17.1 µM, percent relative to cAMP agonist control]; in test [6], 2.02% [at 30.8 µM]. Further, the activity change, negative = inhibition in test [5] was -3.75% [at 30.8 µM].
Regarding `CC(Oc1ccc(Br)cc1)C(=O)NCC(c1cccs1)N1CCOCC1` (centres undefined), the Potency entry in test [1], in test [2], in test [3], in test [4], in test [5] and in test [6] was “inactive” each time.
On to `CCC(C)Sc1nc2c(c(=O)[nH]c(=O)n2C)n1CC(O)COc1cccc2ccccc12` (centres undefined), for which the Potency entry in test [1], in test [2], in test [3], in test [4], in test [5] and in test [6] was “inactive” each time.
`CCc1ccccc1N(C)S(=O)(=O)c1ccc2[nH]cc(C(=O)N3CCc4ccccc43)c(=O)c2c1`: the Potency result in test [1], in test [2] and in test [4] was “inactive” each time. Further, the activation in test [3] was -2.56% [at 17.1 µM, percent relative to cAMP agonist control]; in test [6], 15.8% [at 30.8 µM]. Also, the activity change, negative = inhibition in test [5] is -6.13% [at 30.8 µM].
On to `CCCCc1nc(SCCOC)c2c(=O)n(C)c(=O)n(C)c2n1`, for which the Potency entry in test [1], in test [2] and in test [4] was “inactive” throughout. Moreover, the activation was 4.93% [at 17.1 µM, percent relative to cAMP agonist control] in test [3] and -0.239% [at 30.8 µM] in test [6]. Besides, in test [5], the activity change, negative = inhibition was -15.9% [at 30.8 µM].
For `CCc1cc2c(=O)c(-c3nc4ccccc4n3C)coc2c(CN2CCCCC2C)c1O` (centres undefined), the Potency result in test [1], in test [2], in test [3], in test [4], in test [5] and in test [6] was “inactive” throughout.
